# Laboratory results taken from PubChem BioAssay AID435019 (Southern Research Specialized Biocontainment Screening …, 2010).
# The whole screen tested about 2,300 compounds, of which about 1,200 (52%) were called active. No rule for the calls is given here. So high a share suggests a set chosen from earlier hits. This is one part of the list. Entries with a potency or affinity are not part of this list.
# Assay: mammalian cell cytotoxicity, dose response, cytotoxicity control for M. tuberculosis inhibitor project (AID 435019);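 also: 0% = background wells and 100% = vehicle-treated cells; lower values mean fewer viable cells so more cytotoxicity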
# Conditions: cytotoxicity counter-screen; series mostly up to 40 µM; viability: at the top concentration
row,Structure (SMILES),viability
1,C=CCN(CC(=O)c1sc(C(=O)OCC)nc1C)c1cccc(Br)c1,91.5% (inactive)
2,CCCCOC(=O)c1ccc(O)cc1,95% (inactive)
3,[O-][n+]1c2ccccc2c2n1CCN1CCOC21c1ccc(Cl)cc1 (configuration not stated),85.2% (inactive)
4,Cc1nonc1NC(=O)CSc1ccc(-c2ccccc2)nn1,90.2% (inactive)
5,O=C(OCC(=O)c1cccs1)C1=COCCO1,98.4% (inactive)
6,CCCCn1nc(C(=O)Nc2ccccc2N2CCCC2)c2ccccc2c1=O,82.5% (inactive)
7,COC(=O)COc1ccc(-c2nn(C)c(=O)c3ccccc23)cc1,93.7% (inactive)
8,COc1cc(CNC(=O)CCCCCCC(C)C)ccc1O,93% (inactive)
9,COC(=O)Cn1nc(-c2ccccc2)c2cc(Cl)ccc21,88% (inactive)
10,CC1=CC(=O)NP(=O)(Oc2ccc3ccccc3c2)N1 (configuration not stated),93.5% (inactive)
11,CC(=O)Oc1ccc2occ(C(=O)c3cccs3)c2c1,102% (inactive)
12,Nc1nc2ccccc2n1/N=C/c1ccc(Br)cc1,95.2% (inactive)
13,CC(C)(C)Nc1nc(NC(C)(C)C)nc(-n2ccnc2)n1,90.2% (inactive)
14,CCOC(=O)CNC(=O)CNC(=O)c1nn(-c2ccc(OC)c(Cl)c2)c(=O)c2ccccc12,99% (inactive)
15,CCOC(=O)c1ccc(-n2c(CCC(=O)O)ccc2-c2cccs2)cc1,96.7% (inactive)
16,CC(C)OC(=O)c1ccc(N)cc1,102% (inactive)
17,CCc1ccc(NC2=NCC(c3ccccc3)S2)cc1 (configuration not stated),87.4% (inactive)
18,CC(C)OC(=O)c1ccc(NC(=S)NC(=O)c2cncc(Br)c2)cc1,94.2% (inactive)
19,Cc1[nH]nc(SCC(=O)NCc2ccccc2)c1[N+](=O)[O-],90.9% (inactive)
20,COc1ccc(-c2ccc(-c3noc(C(C)C)n3)c(OC)n2)cc1,81.4% (inactive)
21,Cc1ccc(C(=O)C2CCN(CC(=O)Nc3nc(C)cs3)CC2)cc1,83.6% (inactive)
22,Cc1ccc(Cl)cc1NC(=O)CN1CCN(S(=O)(=O)N2CCOCC2)CC1,90.4% (inactive)
23,CCCCNC(=S)N/N=C/c1cccc(OCC)c1O,95.4% (inactive)

row,Structure (SMILES),viability
1,CCOC(=O)CN[C@H]1CCC2C3CC=C4C[C@@H](O)CC[C@]4(C)C3CC[C@@]21C (some centres not stated),95.8% (inactive)
2,Cc1ccc(C(=O)ONc2ccc(N=O)cc2)cc1,89.5% (inactive)
3,COc1ccc(NC(NC(=O)c2ccc(OC)cc2)C(Cl)(Cl)Cl)cc1 (configuration not stated),85.7% (inactive)
4,CCOC(=O)c1nn(-c2ccc(C)cc2)c2nc(Nc3ccccc3)cc(=O)n12,94.8% (inactive)
5,Cn1nc([N+](=O)[O-])nc1Sc1ccc(C(C)(C)C)cc1,84.8% (inactive)
6,Cn1cnc(Sc2ncnc3nc[nH]c23)c1[N+](=O)[O-],82.1% (inactive)
7,Cc1cc(C)n(-c2cc(C(C)(C)C)nc3c(-c4ccccc4)cnn23)n1,85% (inactive)
8,Cc1cc(-c2nnc3n2CCCCC3)c(C)n1-c1ccccc1,90.5% (inactive)
9,C/C(=N\N(Cc1ccccc1)c1ccccc1)c1ccncc1,88.6% (inactive)
10,CCOC(=O)CSc1nnc(-c2ccc(S(=O)(=O)NCc3cccs3)cc2)o1,100% (inactive)
11,Cn1c(=S)c2[nH]c(SCCN3CCCC3)nc2n(C)c1=O,93% (inactive)
12,CCOC(=O)CNc1ccc(C(=O)OCC)cc1[N+](=O)[O-],102% (inactive)
13,CCCc1cc(C(N)=S)ccn1,94.8% (inactive)
14,CCCn1c(=N)n(CC(=O)c2ccc(OCC(=O)OC)cc2)c2ccccc21,97.9% (inactive)
15,Cc1ccc(S(=O)(=O)N2CCC(C(=O)OCc3ccccc3)CC2)cc1C,96.3% (inactive)
16,CCOC(=O)C1=NOC(CNc2ncc(C(F)(F)F)cc2Cl)C1 (configuration not stated),97.5% (inactive)
17,NC(=O)c1cccn1-c1ncc(C(F)(F)F)cc1Cl,106% (inactive)
18,CCOC(=O)c1ccc(N=C2SC(C(=O)Nc3ccc(C(=O)O)cc3)CC(=O)N2Cc2cccs2)cc1 (configuration not stated),90.3% (inactive)
19,Cc1cc(C2=NNC(=NC3CCCCC3)SC2)c(C)n1-c1c(C)n(C)n(-c2ccccc2)c1=O,98.9% (inactive)
20,S=C(NCCN1CCOCC1)N/N=C/c1cccs1,89.9% (inactive)
21,Cc1ccc(C)c2nc(N3CCCC3)c(C#N)cc12,91.6% (inactive)
22,Cc1nc(SCC(=O)NC2CCCCC2)[nH]c(=O)c1C,95.2% (inactive)
23,CCOC(=O)COc1ccc(C2CC(C)=NN2c2ccccc2)cc1 (configuration not stated),96.7% (inactive)

row,Structure (SMILES),viability
1,CC1CCCC(C)N1C(=O)COC(=O)c1cc(-c2cccs2)nn1-c1ccccc1 (configuration not stated),101% (inactive)
2,O=C(CCN1C(=O)C2C3C=CC(C3)C2C1=O)Oc1ccc2ccccc2c1 (configuration not stated),94.8% (inactive)
3,O=C(COC(=O)C1CCN(c2ccc(C(F)(F)F)cn2)CC1)Nc1ccc(F)cc1[N+](=O)[O-],95.2% (inactive)
4,O=C(Cc1ccc(Nc2nc3ccc(Br)cc3[nH]2)cc1)NCCc1cccs1,86.8% (inactive)
5,Brc1cccc2sc(N3CCN(c4ccccc4)CC3)nc12,85.2% (inactive)
6,Cc1[nH]n(S(=O)(=O)Cc2ccccc2)c(=O)c1N=Nc1ccccc1Cl,105% (inactive)
7,CN1CCN(c2c(F)cc3c(=O)c(C(=O)O)cn4c3c2OCN4C)CC1,98.7% (inactive)
8,C=C(C)C1CC=C(CN2CCN(Cc3ccccc3)CC2)CC1 (configuration not stated),93.8% (inactive)
9,Cc1cccc(C2=N/C(=C\c3cccs3)C(=O)O2)c1,104% (inactive)
10,Cn1c(=O)c2[nH]c(-c3ccc(S(=O)(=O)O)cc3)nc2n(C)c1=O,94.3% (inactive)
11,C=CCOC(=O)COc1ccc2c(C)c(CC)c(=O)oc2c1,99.1% (inactive)
12,C/C(CCc1ccc2c(c1)OCO2)=N\NC(=S)NC(C)C,81.8% (inactive)
13,Cc1ccc(/C=N/NC(=S)NC(C)C)o1,97.9% (inactive)
14,CCCCCCC[N+](CC)(CC)CCCCc1ccc(Cl)cc1,89.3% (inactive)
15,COc1cc(/C=N/N2CCOCC2)ccc1OCc1ccc(Cl)cc1,85.8% (inactive)
16,COc1ccc(N=Cc2c(OC)ccc3ccccc23)cc1,90% (inactive)
17,COc1ccccc1/C=C/C(=O)Nc1ccc(S(=O)(=O)Nc2cc(C)on2)cc1,91.3% (inactive)
18,Cc1cn(-c2ccc(Br)cc2)[nH]c1=O,96.3% (inactive)
19,CN(C(=O)COC(=O)c1ccc([N+](=O)[O-])cc1Cl)C1CCCCC1,101% (inactive)
20,COc1ccccc1N(O)C1CC(=O)N(c2ccc(Br)cc2)C1=O (configuration not stated),94.8% (inactive)
21,O=C(OCC(=O)c1c[nH]c2ccccc12)c1cc(Br)ccc1O,94.9% (inactive)
22,COc1cccc(COC(=O)c2ccc3c(=O)n4c(nc3c2)CCC4)c1OC,83% (inactive)
23,C=CCn1c(N)cc(=O)nc1SC(CC)C(=O)Nc1ccc(C(C)=O)cc1 (configuration not stated),102% (inactive)

row,Structure (SMILES),viability
1,NC(=O)c1ccc(N=Cc2ccc([N+](=O)[O-])s2)cc1,80.4% (inactive)
2,CCN(CC)C(=S)SSC(=S)N(CC)CC,85.7% (inactive)
3,O=C(CSCC(=O)Nc1ccc2ccccc2c1)NCc1ccccc1,105% (inactive)
4,C/C(=C\C(=O)c1ccccc1)Nc1ccc(Cl)c(Br)c1,99.4% (inactive)
5,COC(=O)C(C)Oc1cc(C)ccc1COc1ccc(-n2nc(C)n(C(F)F)c2=O)cc1 (configuration not stated),87.3% (inactive)
6,CC1=NN(c2ccccc2)C(=O)/C1=C\c1c(C)[nH]n(-c2ccccc2)c1=O,83.9% (inactive)
7,Cc1[nH]n(-c2ccccc2)c(=S)c1C=NCCCN=Cc1c(C)[nH]n(-c2ccccc2)c1=S,96.7% (inactive)
8,O=C(NC1CCN(C(=O)N2c3ccccc3Sc3ccccc32)CC1)c1ccccc1F,86.3% (inactive)
9,Oc1ccc(/C=N/NC(=S)N2CCOCC2)cc1,84.3% (inactive)
10,CC1CCN(c2nc(Cl)nc(Nc3ccc([N+](=O)[O-])cc3)n2)CC1,88.8% (inactive)
11,O=c1c2cc(Br)cc(Br)c2oc2nc3n(c(=O)c12)CCCS3,100% (inactive)
12,Cc1ccc(C2=NNC3(CCOC(C)(C)C3)S2)cc1 (configuration not stated),106% (inactive)
13,Cc1cccc2c1N(CCCOc1ccc(C(C)(C)C)cc1)C(=O)C2=O,84% (inactive)
14,CCOc1ccc(N/C(C)=C/C(=O)c2ccc3c(c2)OCCO3)cc1,97.4% (inactive)
15,Cc1ccc(NN=C2c3ccccc3-c3ccccc32)cc1,92% (inactive)
16,CC1(c2nnc(-c3ccncc3)o2)CC(c2ccccc2)=NO1 (configuration not stated),92.3% (inactive)
17,Cc1ccnc(NC(=O)COc2ccc3c(c2)CCC3)c1,97.4% (inactive)
18,O=C1C(Cl)=C(N2CCOCC2)C(=O)N1c1cccc(Cl)c1,91.6% (inactive)
19,O=C(CN1CCN(c2ccc(F)cc2)CC1)N1CCC(Cc2ccccc2)CC1,85.5% (inactive)
20,COc1ccc(/C=N/OCC(=O)OCC(=O)N(C)c2ccccc2)cc1,91.8% (inactive)
21,O=C1C2C(c3ccccc3)(C(=O)N1c1ccc(Cl)cc1)C2(c1ccccc1)c1ccccc1 (configuration not stated),90.5% (inactive)
22,COc1ccc(NC2(c3ccc(Cl)cc3)C(=O)c3ccccc3C2=O)cc1,94.8% (inactive)
23,CC1(c2ccc(OC(F)F)cc2)NC(=O)N(CC(=O)c2ccc3c(c2)OCO3)C1=O (configuration not stated),93.4% (inactive)

row,Structure (SMILES),viability
1,COC(=O)CCn1c(C)cc(C(=O)COc2ccccc2C(N)=O)c1C,81.6% (inactive)
2,c1ccc(-c2ccccc2OCCCCn2ccnc2)cc1,80.4% (inactive)
3,CCCn1nnnc1NC(=O)c1ccc(C)cc1Cl,90.1% (inactive)
4,CCCc1cc2c(cc1NC(=O)c1ccccc1Cl)OCO2,91.1% (inactive)
5,Nc1nc(-c2cccc(F)c2)cs1,87.4% (inactive)
6,NC1=NC[C@H](Cc2ccc(O)cc2)N1CCc1cccc2ccccc12,85% (inactive)
7,N#CC1=C(N)NC(SCC(=O)c2ccccc2)=C(C#N)C12CCCC2,82.1% (inactive)
8,CCOC(=O)CSC1=C(C#N)C(c2ccc(C)cc2)C2=C(CCCC2=O)N1 (configuration not stated),95.6% (inactive)
9,CCOC(=O)CSc1nnc(NC(=O)c2ccc3c(c2)OCO3)s1,93.7% (inactive)
10,C=C(C)C1CCC(C)=C1COC(=O)Nc1ccccc1 (configuration not stated),81.2% (inactive)
11,CC(C)C(=O)Nc1cccc(-c2nc3ccccc3c(=O)o2)c1,101% (inactive)
12,Cc1ccc(C(=O)OCc2nnc(-c3ccccc3)o2)s1,94.3% (inactive)
13,CCOC(=O)c1ccc(N2CC(O)=C(c3nc4ccccc4c(=O)[nH]3)C2=N)cc1,94.1% (inactive)
14,O=C(CSc1nn(-c2ccc(F)cc2)c(=S)s1)NCC1CCCO1 (configuration not stated),92.4% (inactive)
15,Cc1nn(-c2ccccc2)c(Cl)c1/C=N/NC(=O)c1ccc(CNc2ccccc2)o1,96.3% (inactive)
16,Cc1ccc(C(=O)CCC(=O)OCC(=O)Nc2c(C)nn(-c3ccccc3)c2C)cc1,101% (inactive)
17,CCOC(=O)C(/C=C(\C#N)C(=O)OCC)=C(/N)N1CCN(c2ccc(Cl)cc2)CC1,90.8% (inactive)
18,CCN1CCN(c2oc(COc3ccc(-c4ccccc4)cc3)nc2C#N)CC1,81.5% (inactive)
19,Clc1ccc(-c2cc3ccccc3nc2N2CCCC2)cc1,85.9% (inactive)
20,O=C1C2C(C(=O)N1/N=C/c1ccc([N+](=O)[O-])o1)C1C=CC2C12CC2 (configuration not stated),99% (inactive)
